What all share (assay type): functional
Assay [1] concerns Plasmodium falciparum. The assay can be described thus: GSK_TCMDC: Inhibition of Plasmodium falciparum 3D7 in whole red blood cells, using parasite LDH activity as an index of growth. Test compounds present at 2uM.
Assay [2] relates to Plasmodium falciparum. The assay can be described thus: GSK_TCMDC: Inhibition of Plasmodium falciparum Dd2 in whole red blood cells, using parasite LDH activity as an index of growth. Test compounds present at 2uM.
Another assay relates to HepG2. The assay can be described thus: GSK_TCMDC: Percent inhibition of human HepG2 cell line. Test compounds present at 10uM.

Results on 29 molecules are retold here after ChEMBL document CHEMBL1157539, “Thousands of chemical starting points for antimalarial lead identification” (Nature, 2010).

As a reminder, the Inhibition is the change of the read-out against control, counted positive when it falls. Regarding `CC1C(c2cccc(Cl)c2)OCC(C)(C)N1C(=O)CCN1CCCCC1.Cl` (configuration not stated), the values for the Inhibition in the assay on Plasmodium falciparum [1], in the assay with Plasmodium falciparum [2] and with HepG2 were 88%, 5% and 2%, respectively.
As to `Cc1cc(N/N=C/c2ccccc2[N+](=O)[O-])c2cccc(C)c2n1`, the Inhibition in the assay with Plasmodium falciparum [1] is 99%; with Plasmodium falciparum [2], 100%; in the assay with HepG2, 0%.
For the molecule `CCCn1c(Sc2ccc(C#N)c([N+](=O)[O-])c2)nnc1-c1ccc(OC)cc1`, the Inhibition came to 94% in the assay with Plasmodium falciparum [1], 95% with Plasmodium falciparum [2] and 0% with HepG2.
For `CC(Cc1ccc(CNC(=O)NCc2ccc(CC(C)NCCc3cccc(Cl)c3)cc2)cc1)NCCc1cccc(Cl)c1` (configuration not stated), in that order: 100%, 44% and 100%.
As for `CN1CCC(NCc2cccc(-c3cccc(S(=O)(=O)NCc4ccccc4)c3)c2)CC1.O=C(O)C(F)(F)F`, the Inhibition with Plasmodium falciparum [1] worked out at 100%; in the assay on Plasmodium falciparum [2], 6%; in the assay with HepG2, 57%.
`CN(C)CCN1CCN(Cc2ccc(-c3cccc(-c4nc5ccccc5[nH]4)c3)cc2)CC1.O=C(O)C(F)(F)F`: the Inhibition is recorded as 100% in the assay on Plasmodium falciparum [1], 100% in the assay with Plasmodium falciparum [2] and 25% in the assay on HepG2.
On to `Cl.c1ccc(-c2cc(NCCCCCCCCNc3cc(-c4ccccc4)nc4ccccc34)c3ccccc3n2)cc1`, for which the Inhibition with Plasmodium falciparum [1] is reported as 100%; with Plasmodium falciparum [2], 72%; in the assay with HepG2, 36%.
On the same counts, the results for `COc1ccc2nccc(NCC3(O)CCN(CC(O)c4ccc5c(c4)NC(=O)CS5)CC3)c2n1.Cl` (configuration not stated) are 100%, 3% and 3%.
With `COc1ccc(Oc2ccc(-c3c(O)cc(C)nc3C)cc2)cc1`, the figures for the Inhibition with Plasmodium falciparum [1], in the assay with Plasmodium falciparum [2] and in the assay on HepG2 were 93%, 88% and 0%, respectively.
With `O=C(Nc1ccc(OC2CCN(Cc3ccc(F)cc3)CC2)c(Cl)c1)c1ccco1.O=C(O)C(F)(F)F`, the Inhibition in the assay on Plasmodium falciparum [1] is 95%; with Plasmodium falciparum [2] it was 95%; with HepG2, 2%.
For the molecule `O=C(Cn1c(CCc2cccc(F)c2F)cc(=O)c2cccnc21)N(CCn1ccnc1)Cc1ccc(-c2ccc(C(F)(F)F)cc2)cc1`, the Inhibition is reported as 99% with Plasmodium falciparum [1], 62% in the assay on Plasmodium falciparum [2] and 39% in the assay on HepG2.
On to `O=C(NC1CCCCCC1)C1CCCN(C(=O)c2ccc(O)c(-c3ccc(Cl)c(Cl)c3)c2)C1` (configuration not stated), for which the Inhibition with Plasmodium falciparum [1] came to 98%; in the assay with Plasmodium falciparum [2], 21%; with HepG2, 5%.
On the same counts, the results for `NCc1ccc(CNCc2cccc(-c3cccc(-c4nc5ccccc5[nH]4)c3)c2)cc1.O=C(O)C(F)(F)F` are 100%, 11% and 7%.
On the same counts, the results for `Cc1onc(-c2c(Cl)cccc2Cl)c1C(=O)N1CCc2cc3nccc(N4CCN5CCC[C@H]5C4)c3cc21` are 100%, 58% and 3%.
On the same counts, the results for `Cc1ccc2c(-c3ccc([N+](=O)[O-])o3)cc(C)nc2c1` are 95%, 47% and 20%.
As to `CCCN(CCC)CCCNc1ccc(C(=O)Nc2ccc(C)c(F)c2)cc1[N+](=O)[O-]`, the Inhibition amounted to 100% in the assay on Plasmodium falciparum [1], 94% in the assay on Plasmodium falciparum [2] and 33% in the assay with HepG2.
For `Cc1cc(NC(=O)c2cccs2)ccc1OC1CCN(Cc2ccc(C#N)cc2)CC1.O=C(O)C(F)(F)F`, the Inhibition in the assay with Plasmodium falciparum [1] is reported as 94%; in the assay on Plasmodium falciparum [2] it was 92%; in the assay with HepG2 it was 34%.
As to `CN1CCCc2ccc(NC(=O)Nc3ccc(-c4ccccc4)cc3)cc2C1`, the Inhibition in the assay on Plasmodium falciparum [1] is recorded as 97%; in the assay on Plasmodium falciparum [2], 47%; with HepG2 it was 23%.
For the molecule `COc1ccc2nccc([C@@H](O)CN3CCC(NCc4ccc5c(c4)NC(=O)CS5)CC3)c2c1.O=C(O)C(=O)O`, the Inhibition in the assay with Plasmodium falciparum [1] stood at 100%; in the assay on Plasmodium falciparum [2] it was 36%; with HepG2, 0%.
In the case of `COc1ccc(CNCc2ccc(-c3ccc(CNCCc4ccccc4)cn3)cc2)cn1.O=C(O)C(F)(F)F`, the Inhibition in the assay with Plasmodium falciparum [1] is recorded as 97%; with Plasmodium falciparum [2], 44%; in the assay with HepG2, 16%.
In the case of `Cc1nnsc1C(=O)Nc1cccc(-c2cccc(-c3nc4cc(C(F)(F)F)ccc4[nH]3)c2)c1`, the Inhibition was 100% with Plasmodium falciparum [1], 100% with Plasmodium falciparum [2] and 70% in the assay on HepG2.
With `Cc1ccc(NC(=O)NC2CCN(c3ccnc4cc(Cl)ccc34)CC2)cc1.O=C(O)C(F)(F)F`, the Inhibition is on record as 100% in the assay with Plasmodium falciparum [1], 47% in the assay on Plasmodium falciparum [2] and 4% with HepG2.
With `Cc1cccc(-c2nn(-c3ccccc3)c3[nH]c(=O)c(CN4CCSCC4)cc23)c1`, the Inhibition was determined as 98% with Plasmodium falciparum [1], 98% in the assay on Plasmodium falciparum [2] and 0% with HepG2.
As for `CN(Cc1ccccc1)C(=O)c1nn(CCCN2CCC(N3CCCC3)CC2)cc1-c1ccc(Cl)c(Cl)c1`, the Inhibition in the assay on Plasmodium falciparum [1] is given as 100%; in the assay on Plasmodium falciparum [2], 66%; with HepG2, 43%.
Turning to `O=C(/C=C/c1ccc(Cl)c(Cl)c1)NC1CCN(Cc2cccc(O)c2)CC1.O=C(O)C(F)(F)F`, the results for the Inhibition with Plasmodium falciparum [1], in the assay on Plasmodium falciparum [2] and in the assay on HepG2 were 94%, 0% and 0%, respectively.
For `O=C(Nc1ccc(S(=O)(=O)N2CCCC2)cc1)c1cc(-c2cccnc2)nc2ccc(Cl)cc12`, the results for the Inhibition with Plasmodium falciparum [1], in the assay on Plasmodium falciparum [2] and in the assay on HepG2 were 97%, 95% and 4%, respectively.
With `Cc1ccnc(-n2c(C)cc(C=C3SC(=Nc4ccccc4)N(Cc4ccco4)C3=O)c2C)c1`, the values for the Inhibition in the assay with Plasmodium falciparum [1], with Plasmodium falciparum [2] and in the assay with HepG2 were 99%, 98% and 0%, respectively.
For `CCCCN1CCN(c2cc(NS(=O)(=O)c3cccc(C(=O)Nc4ccc(C(F)(F)F)cc4)c3)ccc2OC)CC1.O=C(O)C(F)(F)F`, in that order: 99%, 7% and 6%.
As to `Br.CC1(C)NC(N)=NC(=N)N1OCCc1ccc(N)cc1`, the values for the Inhibition in the assay on Plasmodium falciparum [1], in the assay on Plasmodium falciparum [2] and in the assay with HepG2 were 93%, 95% and 65%, respectively.
